# An excerpt weighted towards active compounds, which were near 2.3% of everything screened.
# CHO-K1 Ca antag: counter-screen for M1 antagonists: effect in parental CHO-K1 cells. ATP-induced calcium, Fluo-8 fluorescence. inhibition, % at 3 µM. 0.6% of 360,000 active. AID 602250;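 active means inhibition above a per-plate cutoff, the plate's mean sample inhibition plus 3 SD, cut at about 24% in these data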;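 further: 0% = DMSO plus EC80 ATP and 100% = DMSO alone without ATP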
# CHO-K1 Ca ag: M1 agonist counterscreen hit in parental CHO-K1 cells; AID 602248; 0.48% of 360,000 active; Fluo-8 calcium fluorescence; scaled to maximal ATP response, vehicle zero; activation, % at 3 µM; in the data active means activation above about 15%;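 further: untransfected CHO-K1 host cells lacking M1 receptor as counterscreen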
# M1 PAM: positive allosteric modulators of human M1 muscarinic receptor | P11229 | CHO-K1 hM1, Fluo-8 calcium fluorescence, ACh EC20; 0% = ACh EC20, 100% = maximal ACh | activation, % at 3 µM | 0.088% of 360,000 active | AID 588819; in the data active means activation above about 19%, passing the limit was not always enough
# Target sequence (P11229 whole entry, looked up): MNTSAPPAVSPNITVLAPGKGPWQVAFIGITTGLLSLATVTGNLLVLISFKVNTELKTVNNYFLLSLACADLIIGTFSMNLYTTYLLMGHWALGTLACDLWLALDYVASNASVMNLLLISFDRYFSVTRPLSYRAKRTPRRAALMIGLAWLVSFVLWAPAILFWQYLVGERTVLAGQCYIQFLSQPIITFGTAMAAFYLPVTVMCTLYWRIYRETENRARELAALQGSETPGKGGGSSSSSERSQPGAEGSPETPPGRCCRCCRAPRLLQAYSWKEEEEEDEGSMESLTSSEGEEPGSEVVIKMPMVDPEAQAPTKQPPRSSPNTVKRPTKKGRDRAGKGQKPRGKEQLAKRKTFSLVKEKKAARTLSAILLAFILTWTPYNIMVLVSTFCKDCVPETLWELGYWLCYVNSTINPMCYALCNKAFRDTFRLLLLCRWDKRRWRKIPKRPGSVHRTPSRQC
# CHO-K1 Ca PAM: counter-screen for M1 PAMs: effect in parental CHO-K1 cells; ATP EC20, Fluo-8 calcium fluorescence; 0% at ATP EC20, 100% at ATP max; AID 602247; activation, % at 3 µM; 0.02% of 360,000 active;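 active means activation above the run cutoff, the mean activation of all test compounds plus 3 SD, cut at about 40% in these data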;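 further: peak over basal fluorescence ratio in a 140 s read after ATP addition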
# M1 antag: antagonists of human M1 muscarinic receptor; P11229; CHO-K1 hM1, Fluo-8 calcium fluorescence, ACh EC80 antagonist; inhibition, % at 3 µM; 1.3% of 360,000 active; AID 588852;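 active means percent inhibition above its own plate's cutoff, namely the mean of that plate's compound wells plus 3 SD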;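 further: peak over basal fluorescence ratio during 140 s after agonist addition; 0% = ACh EC80 plus DMSO and 100% = DMSO alone without agonist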
# CHRM1 agonist: activates human CHRM1 receptor. P11229. CHO-K1 hM1, Fluo-8 calcium fluorescence, agonist mode; 0% DMSO, 100% acetylcholine EC100. activation, % at 3 µM. 0.33% of 360,000 active;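 active means activation above the run's mean compound activation plus 3 SD, cut at about 16% in these data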;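 further: peak over basal fluorescence ratio within a 140 s kinetic read after compound addition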
# An asterisk follows results filed as active; . = no result shown.
SMILES,CHO-K1 Ca antag,CHO-K1 Ca ag,M1 PAM,CHO-K1 Ca PAM,M1 antag,CHRM1 agonist
COc1ccc(OC)c(NC(=O)C2C3C=CC(C3)C2C(=O)NCc2cccnc2)c1 (stereo unspecified),-8,0,-6,18,4,-6
O=[N+]([O-])c1ccc(N2CCN(Cc3ccc4c(c3)OCO4)CC2)nc1,-13,5,1,22,-14,-4
Cc1noc(-c2ccccc2)c1NC(=O)Nc1ccc(Cl)cc1,2,15*,-24,6,41*,0
COC(=O)c1ccc(CN2CCC(CO)(CCOc3ccccc3)CC2)cc1,-9,3,-16,7,77*,14
COc1ccc(CN2CCC(Cc3ccccc3)CC2)cc1OC,14,0,-14,-25,25,-11
Fc1ccc(CNc2ncnc3cc(Cl)ccc23)cc1,2,16*,-13,3,9,-1
COC(=O)c1ccccc1-c1c2ccc(=N)cc-2oc2cc(N)ccc12,88*,678*,-24,-23,102*,890*
CCOc1ccc(OCCSc2nc3ccccc3[nH]2)cc1,-1,9,-6,7,10,-3
Cc1ccc(S(=O)(=O)Nc2ccc3c(c2)nc(CCN2CCN(c4ccccn4)CC2)n3C)cc1,-12,8,-24,6,79*,-3
NNC(=O)[C@H](Cc1ccccc1)NC(=O)Nc1ccc2c(c1)OCCO2,-4,0,-22,-13,36*,-7
CC(C)CC(NS(=O)(=O)OCC(Cl)(Cl)Cl)c1ccccc1 (stereo unspecified),-2,-1,-21,-5,35*,-7
CCc1nc2ccc(C(=O)N3CCN(S(=O)(=O)CC)CC3)cn2c1N(CC)C(=O)NCCc1ccccc1,-14,0,9,17,-17,-3
CCOc1cc2c3c(c1)C1(C(=O)N3C(C)(C)C=C2C)C(C#N)=C(N)Oc2cc(O)ccc21 (stereo unspecified),29*,0,8,3,-7,-1
CC(C)C[C@@H](COCc1cccc(Cl)c1)N1CCN(C(=O)c2ccc(C(F)(F)F)cc2)CCC1=O,-6,11,.,12,.,.
O=C(CN1CCC(NC(=O)c2ccccc2F)CC1)Nc1ccc2c(c1)OCCO2,7,16*,4,9,-2,-7
O=C1NC(=S)N/C1=C\c1ccccc1OCc1ccc(C(=O)O)cc1,-11,0,11,10,-20,34*
CN1CCN(C(=O)c2ccccc2N(Cc2ccccc2)S(=O)(=O)c2ccccc2)CC1,-8,1,-7,-7,3,28*
CCc1ccc(Nc2n[n+](-c3ccccc3)c(-c3c(Cl)cccc3Cl)s2)cc1,8,21*,-26,-3,49*,19*
COC(=O)c1cccc(NC(=O)Nc2ccc(Cl)cc2)c1,11,14,-20,-6,38*,5
CN1C(=O)c2cccc3c(N(C)C)ccc(c23)C1=O,9,23*,3,9,-4,14
COC(=O)c1ccc(/C=N/NC(=O)c2ccc3nc[nH]c3c2)cc1,-5,3,-6,-2,15,0
Cc1ccc2nc(Nc3ccccc3)c(/C=N/O)c(=O)n2c1,26*,1,0,-7,-4,0
COc1ccccc1C(CNC(=O)c1ccco1)N1CCCC1 (stereo unspecified),-3,0,-30,-18,73*,-8
O=C(CSc1ccc2ccccc2c1)Nc1ccncc1,15,13,-12,-1,31*,-3
Cc1nc2ccc(C(=O)NCCCn3ccnc3)cn2c1N(C)C(=O)CCc1ccccc1,-15,1,13,13,-25,-6
SMILES,CHO-K1 Ca antag,CHO-K1 Ca ag,M1 PAM,CHO-K1 Ca PAM,M1 antag,CHRM1 agonist
COc1cc(OC)c(C2=NOC(C(=O)Nc3ccc4c(c3)OCO4)C2)cc1Cl (stereo unspecified),0,18*,-2,2,5,-3
CC(C)(C)NC(=O)NC(=O)COC(=O)c1ccc(OC(F)(F)F)cc1,-2,0,1,3,-4,-7
Clc1ccc(OCCCN2CCCCC2)c(Br)c1,0,6,-3,21,-3,-8
CCOc1ccc(CN2CCN(c3ncnc4scc(-c5ccccc5)c34)CC2)cc1,-9,0,-6,1,9,22*
CSc1ccc(-c2ccc3c(c2)c(Sc2ccccc2)c(-c2ccccc2)n3C)cc1,-9,0,.,-4,.,.
c1ccc(N2CC[N+]3(CCCC3)CC2)nc1,-8,0,-22,11,54*,-9
Cc1ccc(S(=O)(=O)N2C[C@H]3C(=O)C[C@@H](c4cccs4)N(S(=O)(=O)c4ccc(C)cc4)[C@H]3C[C@H]2c2ccccc2)cc1,6,1,8,8,-6,-1
CCCc1ccc2ccc3ccccc3c2n1,12,0,-1,4,4,-3
CN[C@H]1C[C@H]2c3[nH]c4ccc(-c5ccc(OC)cc5)cc4c3CCN2C(=O)[C@H]1[C@H](C)O,-5,1,0,7,-2,-3
C[C@@H](NC(=O)[C@@H]1CCCN1C(=O)[C@@H]1CCCN1C(=O)c1cccc(Cl)c1)c1ccccc1,-14,1,.,-1,.,.
C[C@@H]1CN([C@H](C)CO)C(=O)CCCn2nncc2CO[C@H]1CN(C)Cc1cccc(O)c1,8,0,7,-3,-14,-3
Fc1ccccc1CN1CCCCCCC1,-16,0,-5,2,5,-12
OC12CCCCC1C(c1ccc3c(c1)OCO3)N(Cc1ccc(F)cc1)CC2 (stereo unspecified),7,27*,8,11,-5,-3
COc1ccc(CN2CCN(C(=O)CCC(=O)Nc3nnc(C(F)(F)F)s3)CC2)cc1F,-28,7,-9,9,9,-3
COc1cc(C(=O)NCC(c2ccco2)N2CCCC2)ccc1OCc1ccc(Cl)cc1Cl (stereo unspecified),-16,4,-24,8,49*,-6
COC(=O)c1cc(C(=O)OCC(=O)NC(=O)c2ccccc2)cc([N+](=O)[O-])c1,5,0,2,4,28*,-2
Nc1nc2ccc(Cl)cc2cc1C(=O)NCCc1c[nH]c2ccccc12,16,12,.,-5,.,.
CN(C)CCO[C@@H](c1ccc(Cl)cc1)c1ccccn1,4,0,-27,-21,44*,-9
CCOC(=O)c1ccc(NC(=S)N2CCCC(C(=O)OCC)C2)cc1 (stereo unspecified),13,0,-37,-14,69*,76*
Cc1ccc(S(=O)(=O)N(C)C[C@H]2OCc3cnnn3CCCC(=O)N([C@@H](C)CO)C[C@H]2C)cc1,-3,0,1,9,4,-5

# High-throughput results as filed in PubChem.
